Records with an inconclusive call do not appear. Calls of active or inactive are those of the source. Unless noted, the limit is not given here; nearly all actives have AC50 up to about 23 µM.

The nature of experiment [1]: stimulators of insulin release from INS-1E, primary screen, cell-based, 5 mM glucose, NPC library (AID 1117329;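 active = compound raises insulin release from rat beta cells at 5 mM glucose, no numeric limit stated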). As to conditions: rat INS-1E insulin secretion, at 10 µM, stronger effect = higher value.
A short description of experiment [2]: growth inhibition of GSK3B-pretreated HCT116 cells – cell-based, CellTiter-Glo, 0.2 to 20 µM (AID 1117336;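 active = compounds lowering colon cancer cell viability after pretreatment blocking the GSK3B kinase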). The note with it: HCT116 viability after GSK3B inhibitor, at 20 µM, stronger effect = higher value. In general terms: Cellular ATP, detected with luciferase, serves as a proxy for viable cell number.
Experiment [3] can be described thus: inhibition of endothelial tube formation, primary screen, imaging, VEGF stimulated, CD31 staining, tube area, NPC library (AID 1117340;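 active = compound that reduces growth-factor-driven endothelial tube area in a mixed cell culture, no cutoff stated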). As to conditions: VEGF-stimulated ADSC/ECFC co-culture, at 10 µM, stronger effect = higher value.
Experiment [4] in a line: glucagon-like peptide 1 release enhancers, primary assay, NCI-H716 cell line, NPC library (AID 1117341;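 active = compound raises GLP1 secretion from the human gut endocrine cells, with no numeric limit stated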). As to conditions: NCI-H716 cells, at 10 µM, stronger effect = higher value.
Experiment [5] is described as follows: HCT116 colon cancer cell growth inhibition, primary screen, CellTiter-Glo luminescence, NPC library (AID 1117342;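 active = compounds that lower survival of HCT116 colon cancer cells in the luminescence readout, no numeric limit stated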). As to conditions: at 20 µM (top of the series).
Experiment [6] in a line: CellTiter-Glo luminescent readout of SW480 viability loss, NPC library primary (AID 1117343;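 active = compounds that lower viability of the colon cancer cells in the luminescence readout, with no numeric limit stated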). The note with it: CellTiter-Glo luminescence; at 20 µM (top of the series).
Experiment [7] is described as follows: decreased DLD-1 cellular survival, CellTiter-Glo luminescent readout, NPC compound collection, primary HTS (AID 1117346;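 active = compounds that lower survival of DLD-1 colon cancer cells in the luminescence readout, no cutoff given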). As to conditions: DLD-1 viability, CellTiter-Glo luminescence; at 20 µM (top of the series).
The target in experiment [8] is 6-phosphogluconate dehydrogenase, decarboxylating (Homo sapiens) (UniProt P52209). Put plainly: 6PGD enzyme inhibitors, primary screen, biochemical, human, recombinant enzyme, NADPH absorbance (AID 1159550;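 active = at least 20% inhibition of 6-phosphogluconate dehydrogenase activity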). As to conditions: recombinant 6PGD, NADPH absorbance 341 nm; at 10 µM; stronger effect = higher value.
Experiment [9] can be described thus: differential killing of epithelial or mesenchymal cells, primary screen, imaging, PC-3E GFP, TEM4-18 mCherry, co-culture (AID 1345086;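 active = compounds killing one labelled cell type while sparing the other, by normalised counts and ratio limits, not self-fluorescent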;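 as to all read-outs here: cells exposed to compound for 72 h before imaging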;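 as to red/green cell ratio (normalised): normalised mesenchymal count divided by normalised epithelial count so high means epithelial killing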). As to conditions: imaging cell counts, at 1 µM; for red/green cell ratio (normalised): actives lie on both sides, counts scaled to control wells, 1 = unselective.
Experiment [10] is described as follows: growth inhibition of DIPG glioma cells, dose response, cell-based, SU-DIPG-XVII, MIPE5.0, CellTiter-Glo, qHTS (AID 1347060; cut-off not given, nearly all actives have AC50 up to about 26 µM;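 as to AC50: cells exposed to compound for 48 hours before viability readout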). The note with it: SU-DIPG-XVII viability, CellTiter-Glo ATP luminescence.
The nature of experiment [11]: growth inhibition of DIPG glioma cells, dose response, cell-based, SU-DIPG-XIII, MIPE4.0, CellTiter-Glo, qHTS (AID 1347061; cut-off not given, nearly all actives have AC50 up to about 37 µM;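 also: cells exposed to compound for 48 hours before readout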). The note with it: SU-DIPG-XIII viability, CellTiter-Glo ATP luminescence.
A short description of experiment [12]: growth inhibition of DIPG glioma cells, dose response, cell-based, JHH-DIPG-1, MIPE4.0, CellTiter-Glo, qHTS (AID 1347062; cut-off not given, nearly all actives have AC50 up to about 27 µM;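 as to AC50: cells exposed to compound for two days before readout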). As to conditions: JHH-DIPG-1 viability, CellTiter-Glo ATP luminescence.
The nature of experiment [13]: growth inhibition of DIPG glioma cells, dose response, cell-based, SU-DIPG-IV, MIPE4.0, CellTiter-Glo, qHTS (AID 1347063; cut-off not given, nearly all actives have AC50 up to about 30 µM;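 also: compound exposure lasted 48 hours before the viability readout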). The note with it: SU-DIPG-IV viability, CellTiter-Glo ATP luminescence.
Experiment [14] in a line: growth inhibition of DIPG glioma cells, dose response, cell-based, SU-DIPG-XIII, MIPE5.0, CellTiter-Glo, qHTS (AID 1347064).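 As to AC50: cells exposed to compound for 48 hours before the viability read.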 The note with it: SU-DIPG-XIII viability, CellTiter-Glo ATP luminescence.
Experiment [15] has as its system Aerobactin synthetase IucA (Klebsiella pneumoniae). Description: IucA aerobactin synthetase inhibitors, biochemical, Tocris library, absorbance (AID 1345561; call rule not given here;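 also: 100% = enzyme without compound and 0% = no enzyme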). The note with it: purified IucA enzyme assay, absorbance (OD) read-out; stronger effect = lower value;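 tested at 8 µM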.
[16] abbreviates: measured here: epithelial PC-3E GFP cell survival.
The mark [17] stands for this setting: measured here: mesenchymal TEM4-18 mCherry cell survival.

Sequence of 6-phosphogluconate dehydrogenase, decarboxylating (Homo sapiens) (P52209 whole entry, looked up): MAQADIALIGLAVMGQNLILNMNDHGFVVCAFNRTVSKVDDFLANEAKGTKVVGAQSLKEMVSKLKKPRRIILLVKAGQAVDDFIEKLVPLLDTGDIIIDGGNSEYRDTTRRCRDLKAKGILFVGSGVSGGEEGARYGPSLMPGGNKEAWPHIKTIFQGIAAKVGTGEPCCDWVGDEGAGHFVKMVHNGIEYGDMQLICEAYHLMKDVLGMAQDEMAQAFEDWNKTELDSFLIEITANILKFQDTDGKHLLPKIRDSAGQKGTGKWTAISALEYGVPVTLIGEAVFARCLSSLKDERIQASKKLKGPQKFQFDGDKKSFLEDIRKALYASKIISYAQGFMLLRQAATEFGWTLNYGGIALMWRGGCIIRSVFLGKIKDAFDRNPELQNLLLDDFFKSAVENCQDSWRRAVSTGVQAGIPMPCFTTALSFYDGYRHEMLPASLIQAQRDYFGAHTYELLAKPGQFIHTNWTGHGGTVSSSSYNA

For `COc1ccc(CCN(C)CCCC(C#N)(c2ccc(OC)c(OC)c2)C(C)C)cc1OC` (centres undefined), the insulin secretion stimulation in [1] is 6.3% (inactive). Also, the viability decrease in experiment [2] is -4.2% (inactive). Further, the tube area decrease in experiment [3] is -13.1% (inactive). Also, in [4], the GLP1 secretion stimulation was -4% (inactive). In addition, in experiment [5], the inhibition of viability was 27.3% (inactive). The viability decrease (inhibition) is 20.2% (inactive) in experiment [6] and -13.8% (inactive) in experiment [7]. In addition, in experiment [8], the inhibition (as a rule, the relative decrease from the control value, in per cent) is 10.8% (inactive). Further, the red/green cell ratio (normalised) in experiment [9] is 1.29 (inactive). Further, the normalised cell number was found to be 1.17 in [9] (setting [16]) and 1.52 in experiment [9] (setting [17]). In addition, the outcome in experiment [10], in experiment [11], in [12], in experiment [13] and in [14] was inactive.
Regarding `Cc1cc(C2CCCCC2)n(O)c(=O)c1`, in [1], the insulin secretion stimulation was 0.4% (inactive). In experiment [2], the viability decrease is 49.9% (active). The tube area decrease in experiment [3] is 109% (active). Further, in experiment [4], the GLP1 secretion stimulation was -3.2% (inactive). Moreover, the inhibition of viability in experiment [5] is 75.1% (active). In addition, the values for the viability decrease (inhibition) in [6] and in experiment [7] were 108% (active) and 90.8% (active), respectively. In addition, the inhibition in experiment [8] was 1.68% (inactive). Moreover, in [9], the red/green cell ratio (normalised) is 1.34 (inactive). Besides, the normalised cell number in experiment [9] (setting [16]) was determined as 0.78; in [9] (setting [17]), 1.04. Also, the AC50 (commonly the concentration giving half of the maximal activity seen) is 2350 nM (active) in experiment [10], 16600 nM (active) in experiment [11], 3320 nM (active) in experiment [13] and 4170 nM (active) in experiment [14].
Consider `NC(=O)NO`, for which, in experiment [1], the insulin secretion stimulation was 0% (inactive). Besides, the viability decrease in experiment [2] is 48.8% (inactive). In addition, in experiment [3], the tube area decrease was 4.9% (inactive). Also, in [4], the GLP1 secretion stimulation was -2% (inactive). The inhibition of viability in experiment [5] was 23.9% (inactive). In addition, the viability decrease (inhibition) in experiment [6] is 8.5% (inactive); in experiment [7], -7.1% (inactive). Also, in experiment [8], the inhibition was -7.1% (inactive). The red/green cell ratio (normalised) in experiment [9] was 1.09 (inactive). Further, the normalised cell number in experiment [9] (setting [16]) stood at 1.01; in experiment [9] (setting [17]), 1.1. Moreover, the compound was called inactive in experiment [10] and in experiment [14]. For the same compound, the AC50 in experiment [12] is 526 nM (active); in experiment [13], 1870 nM (active).
As for `COc1ccnc(CS(=O)c2nc3ccc(OC(F)F)cc3[nH]2)c1OC` (centres undefined), the insulin secretion stimulation in experiment [1] was 1.2% (inactive). Besides, the viability decrease in experiment [2] was 20.6% (inactive). In addition, the tube area decrease in experiment [3] was -16.8% (inactive). In addition, the GLP1 secretion stimulation in experiment [4] was -0.9% (inactive). Further, in [5], the inhibition of viability is 5.27% (inactive). For the same compound, the viability decrease (inhibition) in experiment [6] was -0.2% (inactive); in experiment [7], -5.4% (inactive). The inhibition in experiment [8] was 11.1% (inactive). In addition, the red/green cell ratio (normalised) in experiment [9] is 1.07 (inactive). Moreover, the normalised cell number in experiment [9] (setting [16]) is 1.3; in experiment [9] (setting [17]), 1.4. The compound was classed as inactive in [10], in experiment [12], in experiment [13] and in experiment [14].
As for `CC/C(=C(/CC)c1ccc(O)cc1)c1ccc(O)cc1`, in experiment [1], the insulin secretion stimulation is 0.8% (inactive). In addition, the viability decrease in [2] was 90.8% (active). Besides, the tube area decrease in experiment [3] is 20.8% (inactive). Moreover, in experiment [4], the GLP1 secretion stimulation is 16.6% (inactive). Besides, the inhibition of viability in [5] is 94.3% (active). The results for the viability decrease (inhibition) in experiment [6] and in [7] were 97.7% (active) and 98.4% (active), respectively. Further, the inhibition in [8] is 8.9% (inactive). Besides, the red/green cell ratio (normalised) in [9] was 1.15 (inactive). The normalised cell number was 1.1 in experiment [9] (setting [16]) and 1.27 in experiment [9] (setting [17]). Further, the compound was classed as inactive in [10], in experiment [12] and in experiment [14].
Take `Cc1oncc1C(=O)Nc1ccc(C(F)(F)F)cc1`: in [1], the insulin secretion stimulation is -1.5% (inactive). The viability decrease in [2] is 40% (inactive). Also, in [3], the tube area decrease was 32% (inactive). Moreover, the GLP1 secretion stimulation in experiment [4] is 9% (inactive). The inhibition of viability in [5] is 38.7% (inactive). Also, the viability decrease (inhibition) in [6] was 39.1% (inactive); in experiment [7], 22% (inactive). The inhibition in experiment [8] was -7% (inactive). Further, the red/green cell ratio (normalised) in experiment [9] is 0.74 (inactive). Also, the figures for the normalised cell number in experiment [9] (setting [16]) and in experiment [9] (setting [17]) were 1.34 and 0.99, respectively. In addition, in experiment [15], the remaining activity (in general, what remains of the control signal, in per cent) is 91.8% (inactive). Further, the outcome in experiment [12] and in experiment [14] was inactive.

Values taken from PubChem BioAssay.
